# DAGLB inhibitor – diacylglycerol lipase beta (human) inhibition. HEK293T DAGLB membrane lysate, EnzChek fluorogenic substrate. Q8NCG7. inhibition, % at 5.17 µM. AID 504411. 0.059% of 340,000 active; in the data active = inhibition above about 34%;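 also: 0% = enzyme with vehicle and 100% = wells lacking enzyme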
# Cardio protect – myocardial damage modulation in H9c2 cells; H9c2 cardiomyocytes, H2O2 injury protection, ATPLite, 2 h; protection from H2O2 cell death, % at 20 µM; 0.63% of 360,000 active; AID 588492;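 active = compounds giving at least 50% protection of heart cells from peroxide-induced death in the single-dose screen, raw or plate-pattern-corrected value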;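 also: 0% = DMSO wells with peroxide and 100% = DMSO wells without peroxide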
# Myeloid diff MLP – promotes myeloid progenitor differentiation. 1% of 360,000 active. calls only at 10 µM. ER-HoxA9 myeloid progenitors, lysozyme-GFP differentiation, flow cytometry;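 active = normalized GFP-positive differentiation at or above the plate's own cutoff, the solvent-only control mean plus 3 SD; inconclusive = no clear call, values can overlap the other calls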;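 also: cells exposed to compound for four days before flow analysis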
# sPLA2-III inh – Blocks human group III sPLA2 activity. Q9NZ20. QFRET BODIPY PC-A2 liposome hydrolysis, fluorescence. inhibition, % at 12.2 µM. 0.56% of 370,000 active;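 active = inhibition above mean plus 3 SD of compounds lying within the high and low control bounds, cut at about 19% in these data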;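 also: 0% = median of test compound wells and 100% = no enzyme DMSO wells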
# Target sequence (Q9NZ20 whole entry, looked up): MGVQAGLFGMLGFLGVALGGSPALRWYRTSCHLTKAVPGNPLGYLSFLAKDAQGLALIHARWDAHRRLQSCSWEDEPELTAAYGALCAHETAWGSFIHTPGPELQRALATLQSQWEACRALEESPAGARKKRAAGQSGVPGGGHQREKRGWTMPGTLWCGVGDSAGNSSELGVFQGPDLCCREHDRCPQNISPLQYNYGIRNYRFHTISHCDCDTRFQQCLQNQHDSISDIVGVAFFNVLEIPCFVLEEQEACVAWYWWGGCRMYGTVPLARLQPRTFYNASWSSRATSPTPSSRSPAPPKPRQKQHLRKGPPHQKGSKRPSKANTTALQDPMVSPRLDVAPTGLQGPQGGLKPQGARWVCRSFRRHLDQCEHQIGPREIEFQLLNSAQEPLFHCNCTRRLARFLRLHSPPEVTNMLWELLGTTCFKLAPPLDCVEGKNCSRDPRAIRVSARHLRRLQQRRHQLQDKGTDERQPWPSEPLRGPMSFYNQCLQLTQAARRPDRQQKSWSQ
# Rtt109 HAT inh – inhibitors of Candida albicans Rtt109/Vps75 histone acetyltransferase; Q5AAJ8; inhibition, % at 34.9 µM; 0.16% of 330,000 active; purified Rtt109/Vps75, ThioGlo CoA-SH fluorescence, 4 h;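 active = inhibition of at least 50% in every replicate; inconclusive = best replicate reaches 50% inhibition but some replicates fall short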
# ABHD5-PLIN5 inh – inhibitors of human ABHD5-perilipin-5 interaction. Split G. princeps luciferase complementation, luminescence, 4 h. inhibition, % at 4 µM. 0.78% of 360,000 active. AID 602281;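 active = inhibition above the mean inhibition across every tested compound plus 3 SD, cut at about 22% in these data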;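 also: 0% = DMSO only wells and the 100% control is not disclosed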
# ABHD5-PLIN5 conf – ABHD5-PLIN5 interaction inhibition, confirmed; shares compounds with ABHD5-PLIN5 inh; biochemical ABHD5-PLIN5 interaction, luminescence; inhibition, % at 4 µM; 67% of 2,200 active; in the data active = inhibition above about 23%;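 also: 0% = DMSO vehicle wells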
# HNF4 split-luc – counter-screen for ABHD5-PLIN5 inhibitors: HNF4 split-luciferase; shares compounds with ABHD5-PLIN5 inh; HNF4 dimerization, luminescence, biochemical; inhibition, % at 4 µM; 77% of 2,200 active;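 active = mean inhibition across replicate wells exceeding the computed hit threshold, cut at about 13% in these data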;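 also: light from luciferase halves that rejoin when HNF4 fusion proteins dimerize; 0% = DMSO only wells and the 100% control is not given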
# An asterisk follows results filed as active; i = inactive; ? = inconclusive; / = no result given; + = active, no number. Sampled rows, rich in hits. Any-hit rate of the full collection: about 2.9%.
SMILES,DAGLB inhibitor,Cardio protect,Myeloid diff MLP,sPLA2-III inh,Rtt109 HAT inh,ABHD5-PLIN5 inh,ABHD5-PLIN5 conf,HNF4 split-luc
O=C(Nc1ccc(N2CCCC2)cc1)c1ccc(Cl)cc1Cl,1,-4,i,12,-5,-2,/,/
FC(F)(F)c1nc2ncc(Cl)cc2[nH]1,4,2,i,2,-11,0,/,/
CC1=C(CC(=O)O)c2cc(F)ccc2C1=Cc1ccc(S(C)(=O)=O)cc1,4,-1,i,-4,-2,1,/,/
CN(C)CCCN(C(=O)COc1ccc(Cl)cc1)c1nc2ccc(F)cc2s1,0,-3,i,-8,29,27*,13,3
O=S(=O)(c1cc(Cl)sc1Cl)N1CCCC1,0,5,i,6,5,-4,/,/
O=C(Nc1cccc(F)c1)/C(=C\c1ccco1)NC(=O)c1ccco1,0,-3,?,-3,/,27*,3,0
COC(=O)c1ccccc1NC(=O)c1nc(S(=O)(=O)Cc2ccccc2)ncc1Cl,1,-17,?,6,-18,-2,/,/
Cc1sc2ncn(CC(=O)NCc3ccco3)c(=O)c2c1-c1ccc(F)cc1,3,2,i,-7,-2,29*,56*,62*
Cc1nnc(SCc2ccccc2)nc1/C=C/NOCc1ccc(Cl)cc1Cl,-5,-14,i,3,1,26*,15,25*
COCCNC(=O)c1cc(-c2ccccc2)sc1N,/,/,i,16,/,28*,1,-1
CC(=O)Nc1ccc(NC(=O)C2CCC(N3C(=O)C4C5C=CC(C6CC56)C4C3=O)CC2)cc1 (stereo unspecified),-3,11,i,3,-2,2,/,/
O=C(/C=C/c1ccc([N+](=O)[O-])cc1)c1cccs1,1,1,i,1,11,15,/,/
Cc1nn(C(C)C(=O)NCc2cccs2)c(C)c1[N+](=O)[O-] (stereo unspecified),0,-3,i,-1,-4,3,/,/
O=c1[nH]c(/C=C/c2ccccc2Cl)c([N+](=O)[O-])c(=O)[nH]1,7,0,i,0,7,39*,71*,61*
O=C(CC1S/C(=N/N=C/c2c[nH]c3ccccc23)NC1=O)Nc1ccccc1 (stereo unspecified),0,8,i,-40,-5,23*,20,11
CC(C)SC1=NC(C)(C)C=C(/C=C/c2ccc(Cl)cc2Cl)N1,-5,-30,i,6,-1,39*,25*,31*
CCOC(=O)c1c(-c2ccc(C)o2)csc1NC(=O)CSc1ncn[nH]1,-3,-8,i,-37,1,44*,12,52*
O=C(c1ccc2c(c1)OCO2)N1CCCc2ccccc21,0,4,i,0,-7,3,/,/
CC(C)C(NC(=O)C1CCCCC1)C(=O)Nc1ccccn1 (stereo unspecified),1,2,i,1,3,0,/,/
Nc1ncncc1-c1ccc(F)cc1,-3,5,i,15,/,6,/,/
CCOC(=O)c1cc(-c2ccc(Cl)s2)[nH]n1,-1,-15,i,-9,-5,-2,/,/
O=C(O)c1cccc(Nc2cc(Cl)c3nonc3c2[N+](=O)[O-])c1,0,0,i,6,16,29*,58*,95*
CC1=C(C(=O)OCc2ccccc2)C(c2ccoc2)C(C#N)=C(N)O1 (stereo unspecified),-3,0,i,-25,2,8,/,/
NNC(=O)c1ccc(COc2ccc([N+](=O)[O-])cc2)o1,-3,0,i,-7,/,12,/,/
Cc1nnc(NC(=O)c2nc(S(=O)(=O)Cc3ccccc3C)ncc2Cl)s1,0,-17,?,3,18,31*,72*,48*
SMILES,DAGLB inhibitor,Cardio protect,Myeloid diff MLP,sPLA2-III inh,Rtt109 HAT inh,ABHD5-PLIN5 inh,ABHD5-PLIN5 conf,HNF4 split-luc
COc1cc(N2CCCC2)c(OC)cc1/C=C(/C#N)c1ccc(F)cc1,-7,-16,/,3,-3,2,/,/
COC(=O)C[C@H]1C=C[C@H](NC(=O)Cc2ccccc2)[C@@H](CO)O1,/,/,i,11,/,-2,/,/
Cc1ccc(C(=O)/C=C/C(=O)O)cc1,-1,-2,i,5,/,93*,95*,106*
CCOc1cc(/C=C2\CCC/C(=C\c3cc(Cl)c(O)c(OCC)c3)C2=O)cc(Cl)c1O,6,-15,+,1,-7,55*,68*,48*
COC(=O)C1CCN(c2cc(=O)n(-c3ccc(OC)cc3)c(=O)[nH]2)CC1,0,11,i,13,4,24*,-3,5
O=C(Nc1ccccc1N1CCOCC1)c1cc(-c2ccco2)nc2ccccc12,1,8,i,-3,11,2,/,/
O=C(Cn1sc2ccccc2c1=O)Nc1ccc(Br)cc1,3,-33,i,3,/,65*,81*,118*
CCN(CC)CCN(CC(=O)Nc1c(C)cc(C)cc1C)C(=O)c1ccccc1,0,-3,i,-2,4,24*,33*,-6
CCCNC(C)C(=O)Nc1c(C)csc1C(=O)OC (stereo unspecified),-1,-1,i,0,-8,2,/,/
CC(=O)N(C1CC(C)C(C#N)(C#N)C1(C#N)C#N)N(C)C (stereo unspecified),-2,-11,i,0,-16,24*,52*,95*
CCc1nnc(NC(=O)CCC(=O)Nc2ccc(OC)cc2OC)s1,3,16,i,4,3,-11,/,/
O=C1Nc2ccccc2/C1=C/c1ccccc1F,1,0,i,-5,-3,27*,44*,41*
O=C/C(=C\Nc1ccccn1)c1nc2ccccc2o1,1,38,i,-1,0,24*,21,27*
Cc1csc(NC(=O)CN2C(=O)C3CC=CCC3C2=O)n1 (stereo unspecified),-2,1,i,-2,5,2,/,/
O=C(Cn1sc2ccccc2c1=O)Nc1ccc(Cl)cc1,2,-35,i,0,/,62*,83*,118*
Cc1cccc(NC(=O)CSc2nc(C)nc3c2c(=O)n(C)c(=O)n3C)c1,1,13,i,-1,1,-3,/,/
CCOC(=O)C(=Cc1cc(=O)c(OC)co1)C(=O)OCC,0,-26,?,4,78*,24*,76*,90*
Cc1ccc(C(=O)/C=C/c2ccc3ncccc3c2)cc1,-1,-10,i,8,2,38*,78*,78*
O=C(CN1CCCC1=O)NC1CCCc2c1cnn2-c1cc(F)cc(F)c1 (stereo unspecified),1,-1,?,9,16,4,/,/
